Screening results deposited in PubChem by The Scripps Research Institute Molecular Screening Center.
CHRM1 antagonist: human CHRM1 antagonism; 1.3% of 360,000 active; CHO-K1 hM1, Fluo-8 calcium fluorescence, ACh EC80 antagonist; inhibition, % at 3 µM;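 active = percent inhibition above its own plate's cutoff, namely the mean of that plate's compound wells plus 3 SD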;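 also: peak over basal fluorescence ratio during 140 s after agonist addition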
Target sequence (P11229 whole entry, looked up): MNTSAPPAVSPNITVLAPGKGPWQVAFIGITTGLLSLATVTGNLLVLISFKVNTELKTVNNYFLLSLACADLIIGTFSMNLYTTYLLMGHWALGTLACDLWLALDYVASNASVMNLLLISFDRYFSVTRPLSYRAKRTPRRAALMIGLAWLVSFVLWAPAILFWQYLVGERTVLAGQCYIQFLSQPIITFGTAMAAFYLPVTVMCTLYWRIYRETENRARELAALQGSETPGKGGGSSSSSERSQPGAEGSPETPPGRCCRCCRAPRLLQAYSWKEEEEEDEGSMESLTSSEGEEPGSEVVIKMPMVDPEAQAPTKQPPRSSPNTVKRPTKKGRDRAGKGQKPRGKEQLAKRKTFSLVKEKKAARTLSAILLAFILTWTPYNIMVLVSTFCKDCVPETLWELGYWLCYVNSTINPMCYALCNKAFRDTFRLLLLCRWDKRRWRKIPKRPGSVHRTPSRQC
CHO-K1 Ca ag: nonselective activator or artifact in parental CHO-K1 cells. Fluo-8 calcium fluorescence; scaled to maximal ATP response, vehicle zero. activation, % at 3 µM. 0.48% of 360,000 active; in the data active = activation above about 15%;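 also: untransfected CHO-K1 host cells lacking M1 receptor as counterscreen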
M1 ag: human M1 muscarinic receptor agonism; activation, % at 3 µM; 0.33% of 360,000 active; AID 588814; CHO-K1 hM1, Fluo-8 calcium fluorescence, agonist mode; 0% DMSO, 100% acetylcholine EC100; P11229;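 active = activation above the run's mean compound activation plus 3 SD, cut at about 16% in these data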;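 also: peak over basal fluorescence ratio within a 140 s kinetic read after compound addition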
CHO-K1 Ca PAM: counter-screen for M1 PAMs: effect in parental CHO-K1 cells | ATP EC20, Fluo-8 calcium fluorescence; 0% at ATP EC20, 100% at ATP max | activation, % at 3 µM | 0.02% of 360,000 active;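 active = activation above the run cutoff, the mean activation of all test compounds plus 3 SD, cut at about 40% in these data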;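 also: peak over basal fluorescence ratio in a 140 s read after ATP addition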
M1 PAM: positive allosteric modulators of human M1 muscarinic receptor; CHO-K1 hM1, Fluo-8 calcium fluorescence, ACh EC20; 0% = ACh EC20, 100% = maximal ACh; activation, % at 3 µM; 0.088% of 360,000 active; AID 588819; in the data active = activation above about 19%, passing the limit was not always enough
CHO-K1 Ca antag: counter-screen for M1 antagonists: effect in parental CHO-K1 cells; ATP-induced calcium, Fluo-8 fluorescence; inhibition, % at 3 µM; 0.6% of 360,000 active;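 active = inhibition above a per-plate cutoff, the plate's mean sample inhibition plus 3 SD, cut at about 24% in these data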
Large screens that a line does not name were inactive. In the library only some 2.3% were active in any assay of this set; here they are far more common.

CCCN1CCN(C(=O)c2ccc(-c3ccc([N+](=O)[O-])cc3)o2)CC1	none
COCCOC(=O)CSc1ncccc1-c1nc2cc(C)c(C)cc2[nH]1	none
COc1ccc(C)c2sc(N3CCCC3)nc12	none
CCOC(=O)c1c(C)nc2c(c1-c1cc(OC)ccc1OC)C(=O)c1ccccc1-2	none
CCN(CC)C(CNC(=O)CSc1nnnn1-c1ccc(C)c(C)c1)c1ccco1 (stereo unspecified)	none
CCCN(CCC)C(=O)CC(c1ccccc1)c1ccc(C)cc1O (stereo unspecified)	none
O=c1c2ccc(F)cc2sn1-c1ccccc1	M1 ag 16
O=C(Nc1ccccc1F)C1CCCN1S(=O)(=O)c1cccc2nsnc12 (stereo unspecified)	CHO-K1 Ca antag 58.2
C#Cc1ccc(CN2CCC(Oc3ccc(C(=O)NCc4ccccn4)cc3)CC2)cc1	CHRM1 antagonist 78
Cc1nn(C(C)C)c(C)c1CN1CCCC(C(=O)c2cccc(OC(C)C)c2)C1 (stereo unspecified)	CHRM1 antagonist 37
CN(C)C(CNC(=O)c1ccc(NC(=O)CC#N)cc1)c1ccccc1 (stereo unspecified)	CHRM1 antagonist 30
O[C@@H]1CN(CC2CCCCC2)[C@@H](c2ccccc2)C[C@H]1n1cc(-c2ccc(F)cc2)nn1	none
CCCc1cc(C(=O)Nc2cc(OC)ccc2OC)cs1	CHO-K1 Ca antag 25.1
c1ccc(COc2ccc(OCCCCN3CCCC3)cc2)cc1	CHRM1 antagonist 35.4
Cn1nccc1C(=O)NC1CCCc2c1cnn2-c1ccc(C(C)(C)C)cc1 (stereo unspecified)	CHRM1 antagonist 34, CHO-K1 Ca antag 33
CCOC(=O)C1=C(Cc2ccc(OC)cc2)C(=O)c2ccccc2C1=O	CHRM1 antagonist 36, CHO-K1 Ca ag 15, CHO-K1 Ca antag 25
O=C(/C=C/Sc1ccc(C(F)(F)F)cn1)c1ccccc1	none
CC(=O)N(C)c1ccc(NC(=O)Nc2ccc(C)c(C)c2)cc1	CHRM1 antagonist 26.8
COc1ccccc1Nc1c2c(nc3ccccc13)CCC2	none
COC(=O)N1CCCCC1c1cc(C(=O)Nc2ccccc2Cl)no1 (stereo unspecified)	M1 PAM 28
CC(C)Cn1c(-c2csc3c2CCCC3)n[nH]c1=S	CHRM1 antagonist 44
COc1ccc2oc(C(=O)OCC(=O)N(C)C3CCCCC3)c(C)c2c1	none
CC(C)(C)c1ccc(C(=O)CCC(=O)OCC(=O)NCCc2ccc(S(N)(=O)=O)cc2)cc1	CHRM1 antagonist 47, CHO-K1 Ca ag 20
CN(Cc1ccc(OC(F)F)cc1)C(=O)c1cccc(S(=O)(=O)N2CCN(Cc3ccccc3)CC2)c1	CHRM1 antagonist 32.6
CCOc1cc(CNCCSc2nnnn2C)cc(Br)c1OCc1ccccc1	CHRM1 antagonist 29
COc1cccc(NC(=O)CN(C)C(=O)c2cc(-c3ccccc3)nn2-c2ccccc2)c1	M1 PAM 24
CCc1ccc(OCC(=O)Nc2ccc3c(c2)OCCO3)cc1	none
C=CCNc1cc(N2CCCC2)ccc1[N+](=O)[O-]	none
CCOC(=O)C1CCCN(C(=O)Cc2ccc(C)cc2)C1 (stereo unspecified)	none
CC(=O)Nc1ccc(S(=O)(=O)Oc2ccc(/C=N/NC(=O)c3ccc(Cl)cc3)cc2)cc1	none
CCC1(c2ccccc2)NC(=O)N(CC(=O)N(CC(=O)Nc2ccccc2C(F)(F)F)Cc2ccco2)C1=O (stereo unspecified)	M1 ag 18.1
COc1ccc2[nH]c(=O)c(CN(Cc3cccs3)S(=O)(=O)c3c(C)ccc4nsnc34)cc2c1	CHRM1 antagonist 44.5
O=C(CCNS(=O)(=O)c1ccc(F)cc1)N1CCN(c2ncccn2)CC1	none
CC(/C=N/NC(=O)c1sc(N)nc1C)=C\c1ccccc1	M1 ag 25.1
Cc1ccc(OCC(=O)N(Cc2ccccc2)c2c(N)n(Cc3ccccc3)c(=O)[nH]c2=O)c(C)c1	none
CC12CCC(=O)N1C(C(=O)NNC(=O)COc1ccc(Br)cc1)CS2 (stereo unspecified)	CHRM1 antagonist 33
CC(=O)Nc1ccc(CN(C)c2c(C)nc3ccc(C(=O)N(C)Cc4ccco4)cn23)cc1	none
CCOCCCNC(=O)C(NC(=O)c1ccccc1O)c1ccc(Cl)cc1 (stereo unspecified)	none
CSc1ccc(CN2CCc3c([nH]c4ccccc34)C2)cc1	CHO-K1 Ca ag 15
N#Cc1cccc(NC(=O)CSc2ccc3c4c(cccc24)C(=O)c2ccccc2-3)c1	CHRM1 antagonist 32, M1 ag 44
COc1cc(NC(=S)N2CCN(C/C=C/c3ccccc3)CC2)cc(OC)c1	none
O=C(O)c1ccccc1-c1nnc2c(Cl)cc(C(F)(F)F)cn12	CHRM1 antagonist 95
Cc1cc(C)n2nc(/C(C#N)=C/c3ccccn3)c(C#N)c2n1	none
O=C(O)c1ccc(N(c2ccccc2)c2ccccc2)cc1	none
CN(C)CCC#CC1(O)c2ccccc2-c2ccccc21	CHRM1 antagonist 66
O=C(Cc1ccccc1)Nc1cccc(-c2nnc(-c3ccco3)o2)c1	none
COc1ccc(Br)c(C(=O)Nc2cccc(Cl)c2Cl)c1	CHO-K1 Ca antag 31.4
CCc1nc(N)nc(N)c1-c1ccc(N(C)Cc2ccccc2)c([N+](=O)[O-])c1	CHRM1 antagonist 95
Cc1ccc(-n2c(-c3cccnc3)n[nH]c2=S)c(C)c1	CHO-K1 Ca antag 26
CCOc1ccc(N2CCc3c(C)nc(SC)nc32)cc1	none
CCCn1cc(CN2CCCC(C(=O)c3cccc(OC(C)C)c3)C2)c(C)n1 (stereo unspecified)	CHRM1 antagonist 39
COc1ccc([C@H]2C(C#N)=C([S-])N[C@](C)(O)[C@@H]2[n+]2ccccc2)cc1	CHRM1 antagonist 74
Nc1nonc1-n1nnc(C(=O)N/N=C/c2ccc(F)cc2)c1-c1cccs1	M1 ag 19
CC1Sc2ccc(S(=O)(=O)CCC(=O)NCc3ccc(Cl)cc3)cc2NC1=O (stereo unspecified)	none
Cc1ccc(C(C(=O)NC2CCCC2)N(Cc2ccc3c(c2)OCO3)C(=O)c2snc(C(N)=O)c2N)cc1 (stereo unspecified)	CHRM1 antagonist 24
COc1cccc(NC(=O)COC(=O)c2c3c(nc4ccccc24)CCC(C)C3)c1 (stereo unspecified)	CHRM1 antagonist 48
CCN(C(=O)COC(=O)c1cc2ccccc2cc1OC)c1c(N)n(Cc2ccccc2)c(=O)[nH]c1=O	none
CCC1CCC2(CC1)NC(=O)N(CC(=O)Nc1ccc(OC)c(Cl)c1)C2=O (stereo unspecified)	none
